Hits are enriched below; roughly 19% of the tested compounds scored in any of these assays.
HT1080-NT tox – kills 2HG-producing HT-1080-NT fibrosarcoma cells; HT-1080-NT fibrosarcoma viability, CellTiter-Glo ATP luminescence, 48 h; Potency, µM (doses to about 46.1 µM), for inactives: top-dose activity, negative = less viability, hits mostly cytotoxic; 1.6% of 360,000 active; AID 686970;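 also: NT is the 2HG producing partner of a matched IDH1 knockdown line; potency is read from the fitted curve at half-maximal effect; 0% = DMSO-treated cells and -100% = media-only wells without cells; nearly all actives have a fitted effect of over 55% in size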
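Fibrosarcoma NT cells, 750 per well in 5% FBS RPMI, were exposed to compound for 48 hours. Viability: CellTiter-Glo luminescence.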
TDP1 cell CPT – growth inhibition of DT40 Tdp1-/-;hTDP1 cells with camptothecin (screen for TDP1 inhibitors) | chicken DT40 Tdp1-/-;hTDP1 cells + 20 nM CPT, ATP luminescence, 48 h | Potency, µM (top dose mostly 46.2 µM), for the others: at the top dose activity change, negative = growth inhibition, actives largely listed as inhibitors | 12% of 420,000 active; also: potency is read from the fitted curve at half-maximal effect; nearly all actives have a fitted effect of over 55% in size
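Chicken DT40 Tdp1-/- cells complemented with human TDP1, 400 cells/well, exposed to compounds plus 20 nM camptothecin for at least 48 h at 37 C; viability read as ATP content by CellTiter-Glo luminescence.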
DT40 TDP1 no CPT – qHTS for Inhibitors of human tyrosyl-DNA phosphodiesterase 1 (TDP1): qHTS in cells in absence of CPT. AID 686978, 2013. 15% of 420,000 active. Potency, µM (top dose mostly 46.2 µM), without a hit: at the top dose activity change, negative = growth inhibition, actives largely listed as inhibitors. DT40 Tdp1-/- hTDP1 cells, no CPT, ATP luminescence, 48 h; also: potency is read from the fitted curve at half-maximal effect; nearly all actives have a fitted effect of over 55% in size
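Luminescent ATP content (CellTiter-Glo) served as the growth readout. Knockout chicken DT40 cells expressing human TDP1 were exposed to compounds without camptothecin for a minimum 48 hr at 37 °C.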
IL1B secr inh – blocks inflammasome-driven IL-1 beta release; 4.7% of 360,000 active; activity change, % at 57.5 µM; THP-1 LPS/ATP IL-1B secretion, AlphaLISA, 16 h; active compounds read low; in the data active = activity change below about -50%; inconclusive = mostly about -30% to -49%
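Secreted IL-1B measured by AlphaLISA bead assay after 16 h compound exposure of THP-1 cells; compounds (final up to 57.5 uM) added 1 h before LPS (250 ng/mL) and ATP (1.25 mM) stimulation; lower signal means less secretion.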
ELG1 DNA repair – blocks ELG1-dependent DNA repair in HEK293T cells | HEK293T ELG1-luciferase reporter, luminescence, 16 h; DNA damage induced by 5-fluorouridine | AID 504467 | 2.3% of 330,000 active | Potency, µM (doses to about 46.1 µM), inactives show at the highest dose activity change, negative = inhibition, most hits filed as inhibitors; also: potency is read from the fitted curve at half-maximal effect; nearly all actives have a fitted effect of over 55% in size
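Step one: seed 2,000 cells per well. Step two: pin-transfer compound or DMSO alongside 5-fluorouridine. Step three: incubate 16 hr, 37 °C, 5% CO2. Step four: add ONE-Glo, wait 30 min, read luminescence.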
HT1080 IDH1KD tx – toxicity to HT-1080 IDH1 knockdown cells (counter line); 2% of 360,000 active; HT-1080 IDH1 knockdown viability, ATP luminescence, 48 h; Potency, µM (top dose mostly 46.1 µM), without a hit: top-dose activity, negative = toxicity, actives largely listed as cytotoxic; AID 686971;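 also: potency is read from the fitted curve at half-maximal effect; 0% = DMSO wells and -100% = cell-free medium wells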
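IDH1KD HT-1080 cells, 750/well, RPMI + 5% FBS; compound pinned after 2 h settling; 48 h, 37 °C; CellTiter-Glo luminescence; % activity normalised to DMSO and no-cell wells; curves fitted, classed by r2 and efficacy.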
* hit, by the source's call; [ ] = remark or other dose. Unless noted, calls follow the shape of the dose curve; as a rule, active = well fitted curve in the direction sought with a large enough effect; inconclusive = small, poorly fitted or top-dose-only effect, or another doubt; inactive = no such curve, though single readings can be large; an effect the other way counts as inactive or inconclusive. Unless noted, % is scaled to controls: 0 for no effect and ±100 for the full control effect.

For O=C(CC1CCCCC1)Nc1ccc(-c2ccc3nncn3n2)cc1 the results were HT1080-NT tox inconclusive, TDP1 cell CPT inconclusive, DT40 TDP1 no CPT 18µM*, IL1B secr inh -12, ELG1 DNA repair -3% and HT1080 IDH1KD tx inconclusive.
`O=C(O)COc1ccccc1/C=N/NC(=O)CSc1nnc(SCc2cccc3ccccc23)s1` gave HT1080-NT tox 0%, TDP1 cell CPT -7%, DT40 TDP1 no CPT inconclusive, IL1B secr inh 5, ELG1 DNA repair 1% and HT1080 IDH1KD tx 10%.
`O=C1CC(N2CCN(c3ccccc3O)CC2)C(=O)N1Cc1ccccc1` (stereo not drawn) gave HT1080-NT tox 4%, TDP1 cell CPT -18%, DT40 TDP1 no CPT inconclusive, IL1B secr inh 0, ELG1 DNA repair 7% and HT1080 IDH1KD tx 0%.
For COc1ccc(-c2nnc(SCC(=O)Oc3cc(C)ccc3C)o2)cc1 the results were TDP1 cell CPT 14% and DT40 TDP1 no CPT -2%.
`CCOc1ccc(-c2cc(NC(=O)c3ccc(C)cc3)c(C(=O)OC)s2)cc1` gave TDP1 cell CPT -13% and DT40 TDP1 no CPT -18%.
CCOC(=O)c1c(C)oc2nc(C)nc(NCCc3ccc(C)cc3)c12 was read as TDP1 cell CPT 21µM* and DT40 TDP1 no CPT inconclusive.
For Cc1ccc(-n2c(SCC(=O)NCC3CCCO3)nc3n[nH]c(C)c3c2=N)cc1Cl (stereo not drawn) the results were HT1080-NT tox -21%, TDP1 cell CPT 9.2µM*, DT40 TDP1 no CPT 9.2µM*, IL1B secr inh -18, ELG1 DNA repair inconclusive and HT1080 IDH1KD tx -11%[9.24 µM].
`Cc1ccc(-c2c(C(=O)N3CCN(c4cccc(C)c4C)CC3)oc(=O)c3ccccc23)cc1` gave TDP1 cell CPT inconclusive and DT40 TDP1 no CPT 21µM*.
Screening COCCNC(=O)C1(C)CCCN(Cc2ccc(OC)cc2)C1 (stereo not drawn) returned HT1080-NT tox inconclusive, TDP1 cell CPT -34%, DT40 TDP1 no CPT -11%, IL1B secr inh 27 and HT1080 IDH1KD tx 11%.
`Cc1ccc(S(=O)(=O)N2CCOCC2)cc1NC(=O)Cn1nnc(-c2ccccc2)n1` gave HT1080-NT tox -2%, TDP1 cell CPT -19%, DT40 TDP1 no CPT -23%, IL1B secr inh 10 and HT1080 IDH1KD tx -2%.
`CCc1nc2c(OCCOc3ccc(F)cc3)cccn2c1N(C=O)Cc1ccc(OC)cc1` gave HT1080-NT tox 2%, TDP1 cell CPT inconclusive, DT40 TDP1 no CPT inconclusive, IL1B secr inh -21 and HT1080 IDH1KD tx 0%.
COc1cc2c(cc1OC)CN(c1ccc(F)cc1[N+](=O)[O-])CC2 was read as HT1080-NT tox -1%, TDP1 cell CPT -25%, DT40 TDP1 no CPT inconclusive, IL1B secr inh -67*, ELG1 DNA repair inconclusive and HT1080 IDH1KD tx -11%.
`Cc1cccc(N(Cc2cc(=O)[nH]c3ccccc23)C(=O)CCl)c1` gave HT1080-NT tox 21µM*, TDP1 cell CPT 4.1µM*, DT40 TDP1 no CPT 5.2µM*, IL1B secr inh -107*, ELG1 DNA repair inconclusive and HT1080 IDH1KD tx inconclusive.
`COc1ccc(S(=O)(=O)N(C)C)cc1NC(=O)CN1C(=O)NC2(CCCC2)C1=O` gave HT1080-NT tox 13%, TDP1 cell CPT -6%, DT40 TDP1 no CPT -4%, IL1B secr inh 15, ELG1 DNA repair 13% and HT1080 IDH1KD tx -2%.
For CCOc1ccc(Cl)cc1/C=N/NC(=O)c1ccccc1 the results were HT1080-NT tox 20%, TDP1 cell CPT 11%, DT40 TDP1 no CPT -26%, IL1B secr inh 14, ELG1 DNA repair 1% and HT1080 IDH1KD tx 13%.
Cc1ccc(C(C)C)c(OCc2nnc(SCC(=O)Nc3ncc(C)s3)n2C)c1 was read as HT1080-NT tox -2%, TDP1 cell CPT 18µM*, DT40 TDP1 no CPT inconclusive, IL1B secr inh 13, ELG1 DNA repair inconclusive and HT1080 IDH1KD tx 5%[9.24 µM].
For COc1ccc(-n2cc(C#N)c(=O)[nH]c2=O)cc1 the results were HT1080-NT tox 0%, TDP1 cell CPT 7%, DT40 TDP1 no CPT 2%, IL1B secr inh 4, ELG1 DNA repair -4% and HT1080 IDH1KD tx -1%.
Screening COc1ccccc1NC(=O)c1cc2c(=O)n(C)c3ccccc3c2n1C returned HT1080-NT tox 11%, TDP1 cell CPT inconclusive, DT40 TDP1 no CPT 15µM*, IL1B secr inh inconclusive, ELG1 DNA repair inconclusive and HT1080 IDH1KD tx -1%.
COc1ccc(S(=O)(=O)N(C)[C@H]2C[C@H]3c4cc(-c5ccccc5)ccc4CCN3C(=O)[C@H]2[C@H](C)O)cc1 was read as HT1080-NT tox inconclusive, TDP1 cell CPT inconclusive, DT40 TDP1 no CPT 21µM*, IL1B secr inh -29 and HT1080 IDH1KD tx inconclusive.
`CCOc1ccc(CC(=O)Nc2cccc(-c3ccc4nnc(C)n4n3)c2)cc1` gave HT1080-NT tox -5%, TDP1 cell CPT inconclusive, DT40 TDP1 no CPT inconclusive, IL1B secr inh -12, ELG1 DNA repair inconclusive and HT1080 IDH1KD tx -13%.
Screening Cc1ccc(OCCCCn2cnc3ccccc32)cc1 returned HT1080-NT tox 6%, TDP1 cell CPT 16µM*, DT40 TDP1 no CPT 21µM*, IL1B secr inh -19, ELG1 DNA repair inconclusive and HT1080 IDH1KD tx -9%.
`Fc1ccccc1-c1nc(NC2CCCC2)c2ccccc2n1` gave HT1080-NT tox inconclusive, TDP1 cell CPT -21%, DT40 TDP1 no CPT -24%, IL1B secr inh -53*, ELG1 DNA repair 7% and HT1080 IDH1KD tx -25%.
For Cc1ccc(S(=O)(=O)c2nc(Nc3ccccc3N3CCOCC3)sc2Cl)cc1 the results were HT1080-NT tox 20%, TDP1 cell CPT inconclusive, DT40 TDP1 no CPT inconclusive, IL1B secr inh -1, ELG1 DNA repair 6% and HT1080 IDH1KD tx 7%.
`Cc1ccc(C(=O)NNC(=S)NC(=O)c2ccco2)cc1` gave HT1080-NT tox inconclusive, TDP1 cell CPT 7.3µM*, DT40 TDP1 no CPT 12µM*, IL1B secr inh 97, ELG1 DNA repair inconclusive and HT1080 IDH1KD tx inconclusive.
For CCOC(=O)C1CCN(C(=O)c2cc3c(s2)-c2ccccc2OC3)CC1 the results were HT1080-NT tox -12%, TDP1 cell CPT 15µM*, DT40 TDP1 no CPT inconclusive, IL1B secr inh 22, ELG1 DNA repair inconclusive and HT1080 IDH1KD tx -11%.
